Assay outcomes as filed in PubChem BioAssay.
Only some compounds are listed: those with a hit (about 2% of all), similar ones and a draw of the others.
ABHD5 PLIN5 PPI: blocks binding of human ABHD5 to perilipin-5 | 0.78% of 360,000 active | Split G. princeps luciferase complementation, luminescence, 4 h | Q00G26+Q8WTS1 | AID 602281 | inhibition, % at 4 µM;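 active = inhibition above the mean inhibition across every tested compound plus 3 SD, cut at about 22% in these data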
Target sequence (Q00G26 whole entry, looked up): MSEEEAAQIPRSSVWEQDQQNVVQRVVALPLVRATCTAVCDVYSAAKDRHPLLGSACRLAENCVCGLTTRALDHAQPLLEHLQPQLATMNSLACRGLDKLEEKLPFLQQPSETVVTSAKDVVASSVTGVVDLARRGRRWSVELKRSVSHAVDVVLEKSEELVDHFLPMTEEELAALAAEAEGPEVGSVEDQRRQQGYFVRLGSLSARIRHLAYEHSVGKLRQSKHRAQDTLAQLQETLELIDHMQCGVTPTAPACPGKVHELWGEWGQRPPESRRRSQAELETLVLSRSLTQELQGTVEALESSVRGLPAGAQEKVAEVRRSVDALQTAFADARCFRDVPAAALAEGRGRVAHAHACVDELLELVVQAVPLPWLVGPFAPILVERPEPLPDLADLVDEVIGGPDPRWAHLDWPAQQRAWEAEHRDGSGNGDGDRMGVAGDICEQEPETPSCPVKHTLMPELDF
Target sequence (Q8WTS1 whole entry, looked up): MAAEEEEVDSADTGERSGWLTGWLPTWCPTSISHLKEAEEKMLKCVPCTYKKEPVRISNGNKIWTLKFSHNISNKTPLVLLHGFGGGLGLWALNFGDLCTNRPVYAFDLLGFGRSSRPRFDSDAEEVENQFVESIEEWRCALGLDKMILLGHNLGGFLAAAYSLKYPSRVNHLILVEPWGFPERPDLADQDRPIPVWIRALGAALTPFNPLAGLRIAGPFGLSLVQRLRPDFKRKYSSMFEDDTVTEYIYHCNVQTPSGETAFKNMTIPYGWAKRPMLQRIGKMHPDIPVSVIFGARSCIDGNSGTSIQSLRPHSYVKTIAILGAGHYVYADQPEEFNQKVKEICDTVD
B2AR ag: activates human beta-2 adrenergic receptor causing internalization; P07550; 0.43% of 340,000 active; response, % (concentration not given with the values); Am2.2-beta2AR cells, FAP receptor internalization, flow cytometry; AID 504454;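 active = response above a set limit, near 3 SD of response in nonfluorescent compounds, cut at about 42% in these data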
Granule exo inh: blocks lytic granule exocytosis; 0.66% of 360,000 active; TALL-104 LAMP-1 surface exposure, flow cytometry; cells stimulated with thapsigargin and PMA; inhibition, % at 10 µM;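 active = inhibition above about 55%, limit read from the data; inconclusive = no clear call, values can overlap the other calls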
TLR9-MyD88 block: inhibitors of human TLR9-MyD88 binding; CHO BLA complementation TLR9-MyD88, CCF4 FRET ratio; inhibition, % at 4.98 µM; Q9NR96+Q99836; 0.21% of 340,000 active;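 active = inhibition above the mean over all tested compounds plus 3 SD, cut at about 21% in these data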
TLR4-MyD88 BLA: blocks binding of human TLR4 to MyD88 | inhibition, % at 8.4 µM | 0.18% of 200,000 active | HeLa CL3-4 TLR4/MyD88 BLA complementation, FRET ratio | AID 861 | O00206+Q99836; in the data active = inhibition above about 25%
NOD2 RIPK2 PPI: NOD2-RIPK2 protein interaction inhibition. O43353. CHO BLA complementation NOD2-RIPK2, CCF4 ratio. inhibition, % at 4.98 µM. 0.38% of 360,000 active. AID 624267; in the data active = inhibition above about 21%
TLR9-MyD88 conf: confirmation of human TLR9-MyD88 binding inhibitors; inhibition, % at 4.98 µM; shares compounds with TLR9-MyD88 block; AID 540250; CHO TLR9/MyD88 BLA complementation, CCF4 FRET ratio; 51% of 680 active;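 active = mean inhibition across three repeats above about 21% taken from the earlier screen, limit read from the data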;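 also: blue over green emission ratio reports constitutive TLR9 MyD88 association via BLA complementation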
BLA nonselective: non-selective beta-lactamase inhibitors in TLR9-MyD88 counter-screen | inhibition, % at 4.98 µM | CHO-BLA cells, CCF4 FRET ratio, BLA reporter | shares compounds with TLR9-MyD88 block | AID 540251 | 7% of 680 active;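 active = mean inhibition above a 50% cutoff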;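 also: counterscreen of TLR9-MyD88 hits on CMV-driven BLA in CHO-K1 cells; higher means less blue over green ratio so more BLA blockade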
TLR9 CHO cytotox: CHO cell toxicity counter-screen for TLR9-MyD88 inhibitors | TLR9-MyD88 CHO cells cytotoxicity, luminescence | inhibition, % at 4.98 µM | shares compounds with TLR9-MyD88 block | 39% of 680 active; in the data active = inhibition above about 11%
ABHD5 PLIN5 conf: ABHD5-PLIN5 interaction inhibition, confirmed; shares compounds with ABHD5 PLIN5 PPI; biochemical ABHD5-PLIN5 interaction, luminescence; inhibition, % at 4 µM; 67% of 2,200 active; in the data active = inhibition above about 23%
HNF4 split-luc: counter-screen for ABHD5-PLIN5 inhibitors: HNF4 split-luciferase | shares compounds with ABHD5 PLIN5 PPI | HNF4 dimerization, luminescence, biochemical | inhibition, % at 4 µM | 77% of 2,200 active | AID 651674;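 active = mean inhibition across replicate wells exceeding the computed hit threshold, cut at about 13% in these data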;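 also: light from luciferase halves that rejoin when HNF4 fusion proteins dimerize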
Large screens that a line does not name were inactive (follow-up assays come after a bar, where shown).

Cc1c(O)ccc2c(CN3CCN(CCO)CC3)cc(=O)oc12	TLR9-MyD88 block 27 | TLR9-MyD88 conf inactive | BLA nonselective inactive | TLR9 CHO cytotox inactive
COc1ccc(C2=CC(c3ccco3)n3ncnc3N2)cc1 (configuration not stated)	TLR9-MyD88 block 28, NOD2 RIPK2 PPI 21 | TLR9-MyD88 conf inactive | BLA nonselective inactive | TLR9 CHO cytotox inactive
CC(C)NC(=O)N(C)C[C@H]1Oc2ccc(NC(=O)NC3CCCCC3)cc2C(=O)N([C@H](C)CO)C[C@@H]1C	none (no result: TLR4-MyD88 BLA)
COCC1CCCN(C(=O)c2cc(COc3cncc(Cl)c3)on2)C1 (configuration not stated)	none (no result: TLR4-MyD88 BLA)
CC(=O)c1cccc(-c2ccnc3c2CC(C(=O)NCc2cccs2)O3)c1 (configuration not stated)	none (no result: B2AR ag, TLR9-MyD88 block, TLR4-MyD88 BLA)
Cc1ccsc1C(=O)OCC(=O)NC1CCCCC1	TLR9-MyD88 block 21 (no result: B2AR ag, TLR4-MyD88 BLA) | TLR9-MyD88 conf inactive | BLA nonselective inactive | TLR9 CHO cytotox inactive
COc1ccccc1C1C=C(c2ccc(C)cc2)Nc2nnnn21 (configuration not stated)	TLR9-MyD88 block 22 | TLR9-MyD88 conf inactive | BLA nonselective inactive | TLR9 CHO cytotox inactive
O=C(Cc1cccnc1)N[C@@H]1CC[C@H](CCn2cc(Cc3ccccc3)nn2)O[C@@H]1CO	none (no result: B2AR ag, TLR9-MyD88 block, TLR4-MyD88 BLA)
Cc1cc(C)c(C(=O)COC(=O)c2cccc(S(=O)(=O)N3CCOCC3)c2)cc1C	none (no result: B2AR ag, TLR4-MyD88 BLA)
Oc1c(N=Nc2ccccn2)ccc2ccccc12	Granule exo inh 102, TLR9-MyD88 block 24 | TLR9-MyD88 conf inactive | BLA nonselective inactive | TLR9 CHO cytotox 99
CCCCN1C(=O)C(CC(=O)NC2CCCCC2)CC(C(=O)N2CCCCCC2)=C1C (configuration not stated)	none (no result: B2AR ag, TLR9-MyD88 block, TLR4-MyD88 BLA)
O=c1[nH]ncc(NCCc2ccccc2)c1Cl	TLR9-MyD88 block 24 | TLR9-MyD88 conf inactive | BLA nonselective inactive | TLR9 CHO cytotox inactive
CCOC(=O)CNc1c(-c2ccc(F)cc2)nc2cnccn12	TLR9-MyD88 block 24 | TLR9-MyD88 conf inactive | BLA nonselective inactive | TLR9 CHO cytotox inactive
Cc1ccc(C)c2nc3sc(C(=O)N4CCOCC4)c(N)c3cc12	TLR9-MyD88 block 22 | TLR9-MyD88 conf inactive | BLA nonselective inactive | TLR9 CHO cytotox 26
O=C1CC(=Nc2ccc([N+](=O)[O-])cc2)NN1c1c(Cl)cc(Cl)cc1Cl	none (no result: B2AR ag, TLR4-MyD88 BLA)
O=C1C=CC(=O)N1c1ccc2c(c1)C(NC(=O)C(F)(F)F)c1ccccc1-2 (configuration not stated)	ABHD5 PLIN5 PPI 34, TLR9-MyD88 block 30 (no result: TLR4-MyD88 BLA) | TLR9-MyD88 conf 36 | BLA nonselective inactive | TLR9 CHO cytotox 98 | ABHD5 PLIN5 conf 56 | HNF4 split-luc 99
Cc1cccc2cc3c(N)c(C(=O)N4CCc5ccccc54)sc3nc12	TLR9-MyD88 block 22 | TLR9-MyD88 conf inactive | BLA nonselective inactive | TLR9 CHO cytotox 18
Cc1ccc(CCNC(=O)CC2Oc3ccc(C)cc3NC2=O)cc1 (configuration not stated)	none
O=C(Cn1ccc2ccccc2c1=O)NCCC(=O)N1CCN(c2cccc(Cl)c2)CC1	none
CCOC(=O)N1CCN(c2cc(=O)n(-c3ccc(OC)cc3)c(=O)[nH]2)CC1	none
COC(=O)CSc1nc(N)c2c3c(sc2n1)C(c1ccccc1)SC(c1ccccc1)C3 (configuration not stated)	TLR9-MyD88 block 26 | TLR9-MyD88 conf inactive | BLA nonselective inactive | TLR9 CHO cytotox inactive
Cc1ccc(Cl)c(NC(=O)COC(=O)c2ccccc2C(=O)c2ccc(Cl)c([N+](=O)[O-])c2)c1Cl	TLR9-MyD88 block 27 | TLR9-MyD88 conf 29 | BLA nonselective inactive | TLR9 CHO cytotox 15
CCn1c(/C=C/c2cc[n+](C)cc2)nc2ccccc21	TLR9-MyD88 block 24 (no result: TLR4-MyD88 BLA) | TLR9-MyD88 conf inactive | BLA nonselective inactive | TLR9 CHO cytotox inactive
c1ccc(CNc2ccc(N3CCOCC3)cc2)cc1	none (no result: TLR4-MyD88 BLA)
COc1cc(N2C(=O)C=CC2=O)ccc1N1C(=O)C=CC1=O	ABHD5 PLIN5 PPI 52, Granule exo inh 82, TLR9-MyD88 block 39, NOD2 RIPK2 PPI 26 (no result: TLR4-MyD88 BLA) | TLR9-MyD88 conf 64 | BLA nonselective inactive | TLR9 CHO cytotox 101 | ABHD5 PLIN5 conf 75 | HNF4 split-luc 111
C/C(=N/NS(=O)(=O)c1ccc(C)cc1)c1ccc(NC(=O)C(F)(F)F)cc1	TLR9-MyD88 block 22 | TLR9-MyD88 conf inactive | BLA nonselective inactive | TLR9 CHO cytotox inactive
COc1cc(NC(=O)Cn2c([N+](=O)[O-])cnc2C)c(OC)cc1Cl	none (no result: TLR4-MyD88 BLA)
CC1(C(=O)NS(=O)(=O)C2CC2)CCN(C(=O)c2cc(F)cc(F)c2)C1 (configuration not stated)	none (no result: B2AR ag, TLR9-MyD88 block, TLR4-MyD88 BLA)
CC(=O)Oc1ccc(N2C(=O)c3cccc4c([N+](=O)[O-])ccc(c34)C2=O)cc1	TLR9-MyD88 block 23 (no result: TLR4-MyD88 BLA) | TLR9-MyD88 conf 32 | BLA nonselective inactive | TLR9 CHO cytotox 85
Cc1c(CN2CCC(CO)(CCOc3ccccc3)CC2)c(=O)n(-c2ccccc2)n1C	TLR9-MyD88 block 34 | TLR9-MyD88 conf inactive | BLA nonselective inactive | TLR9 CHO cytotox inactive
CC(C)(C)c1cc(NC(=O)c2c(F)cccc2Cl)n(-c2ccccc2)n1	Granule exo inh inconclusive, TLR9-MyD88 block 23 (no result: TLR4-MyD88 BLA) | TLR9-MyD88 conf inactive | BLA nonselective inactive | TLR9 CHO cytotox inactive
CCC(=O)OCCNc1cc(Sc2nccn2C)c2nonc2c1[N+](=O)[O-]	B2AR ag 83, TLR9-MyD88 block 24 | TLR9-MyD88 conf 69 | BLA nonselective inactive | TLR9 CHO cytotox 101
COCOc1cccc(CN2CCC2(C)C(=O)Nc2ccc(OC)c(OC)c2)c1 (configuration not stated)	none (no result: B2AR ag, TLR9-MyD88 block, TLR4-MyD88 BLA)
